Screens (PubChem BioAssay)
Most compounds without a hit are left out; they make up all but 2.4% or so of the library.
ADAM10 inh: human ADAM10 inhibitors, primary screen, biochemical, QFRET, HTS. recombinant ADAM10, EDANS/DABCYL FRET peptide cleavage, 3 h. inhibition, % at 7 µM. 370,000 compounds, 0.62% hits. AID 720582, 2013;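 active = inhibition above a per-campaign cutoff equal to the mean of compounds falling between control-based bounds plus 3 SD, cut at about 20% in these data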
Target sequence (O14672 214-748 limits assumed): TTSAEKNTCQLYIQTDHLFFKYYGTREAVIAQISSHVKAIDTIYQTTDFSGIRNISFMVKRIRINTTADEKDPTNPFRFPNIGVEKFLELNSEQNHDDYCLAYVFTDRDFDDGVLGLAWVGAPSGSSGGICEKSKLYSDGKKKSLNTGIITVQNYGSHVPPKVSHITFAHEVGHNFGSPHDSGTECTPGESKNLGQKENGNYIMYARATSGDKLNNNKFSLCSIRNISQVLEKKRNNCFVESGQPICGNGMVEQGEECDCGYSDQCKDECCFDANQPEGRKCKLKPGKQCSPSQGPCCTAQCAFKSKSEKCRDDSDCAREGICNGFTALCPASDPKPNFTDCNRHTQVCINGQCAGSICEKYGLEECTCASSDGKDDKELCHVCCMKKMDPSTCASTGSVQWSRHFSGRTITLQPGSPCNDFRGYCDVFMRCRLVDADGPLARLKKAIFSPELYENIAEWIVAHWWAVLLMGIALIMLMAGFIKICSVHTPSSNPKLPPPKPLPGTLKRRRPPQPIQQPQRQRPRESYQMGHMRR
ADAM17 inh: ADAM17 inhibitors, primary screen, biochemical, QFRET | Disintegrin and metalloproteinase domain-containing protein 17 (Homo sapiens), P78536 | recombinant ADAM17, EDANS/DABCYL FRET peptide cleavage | inhibition, % at 6.95 µM | 370,000 compounds, 0.83% hits | AID 720648, 2013;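 active = inhibition above the mean of compounds lying between control limits plus 3 SD, set per campaign, cut at about 8.5% in these data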
CendR NRP1 mod: modulators of CendR peptide binding to NRP-1, primary screen, biochemical, fluorescence polarization, uHTS. Neuropilin-1 (Homo sapiens), O14786. FAM-RPARPAR peptide binding to NRP-1. inhibition, % at 25 µM. 360,000 compounds, 0.85% hits;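 active = inhibition or corrected inhibition above about 18%, plus a signal ratio from 0.5 to 1.5, limit read from the data, passing the limit was not always enough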
APOBEC3A inh: APOBEC3A ssDNA deaminase inhibitors, primary screen, selectivity assay for APOBEC3G inhibitor project, biochemical, FAM/TAMRA oligo cleavage fluorescence. recombinant A3A, FAM/TAMRA ssDNA deamination fluorescence. 330,000 compounds, 0.41% hits. DNA dC->dU-editing enzyme APOBEC-3A (Homo sapiens), P31941. inhibition, % at 20 µM;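 active = at least 40% inhibition at 20 µM here, with at most 30% in a related deaminase screen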
Target sequence (P31941 whole entry, looked up): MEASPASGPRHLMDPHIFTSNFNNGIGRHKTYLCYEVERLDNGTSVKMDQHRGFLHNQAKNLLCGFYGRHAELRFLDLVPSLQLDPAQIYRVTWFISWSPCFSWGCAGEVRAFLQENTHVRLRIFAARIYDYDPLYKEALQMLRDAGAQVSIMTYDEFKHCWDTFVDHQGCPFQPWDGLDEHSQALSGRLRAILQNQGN
APOBEC3G inh: APOBEC3G DNA deaminase inhibitors, primary screen, biochemical, fluorescence, single-stranded DNA substrate, uHTS; recombinant A3G, ssDNA deamination FAM/TAMRA fluorescence; inhibition, % at 20 µM; 330,000 compounds, 0.28% hits; AID 493012, 2011;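 active = inhibition of at least 40% at 20 µM, with no more than 30% in the related APOBEC3A deaminase screen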
APOBEC3A confirm: APOBEC3A deaminase inhibitors, retest, confirmation, selectivity assay for APOBEC3G inhibitor project, biochemical, single concentration, fluorescence readout; shares compounds with APOBEC3A inh; recombinant A3A, ssDNA deaminase UDG fluorescence assay; inhibition, % at 20 µM; 1,400 compounds, 63% hits; AID 493151, 2011;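 active = inhibition reaching a set limit, 80% of the first screen's cutoff, at 20 µM in any replicate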
UDG A3A counter: E. coli UDG inhibitors, confirmation, counter-screen for APOBEC3A inhibitor project, biochemical, single concentration, fluorescence, FAM/TAMRA oligo; 1,000 tested, under 10 active; inhibition, % at 20 µM; UDG counterscreen, FAM/TAMRA uracil oligo fluorescence; shares compounds with APOBEC3A inh; call rule not given here
Large screens that a line does not name were inactive (follow-up assays come after a bar, where shown).

CCOc1ccc(NC(=O)CC2C(=O)N(c3ccccc3)C(=O)N2CCc2cccs2)cc1 (stereo not given)	APOBEC3A inh 71.7 | APOBEC3A confirm inactive | UDG A3A counter inactive
CC(=O)NS(=O)(=O)c1ccc(N=NN2CCCCCC2)cc1	none
Cc1cc(O)c(CN(C)C)c2c1C(=O)/C(=C/c1ccco1)O2	APOBEC3A inh 47.6 | APOBEC3A confirm 15.2 | UDG A3A counter inactive
O=C(O)c1ccc(-c2nc(-c3ccccc3)c(-c3ccccc3)[nH]2)cc1	none
CCN(CC(=O)Nc1c(F)cccc1F)C(=O)CCNS(=O)(=O)c1ccc(C)c(C)c1	APOBEC3A inh 49 | APOBEC3A confirm inactive | UDG A3A counter inactive
Cc1noc(/C=C/N(C)C)c1S(=O)(=O)N1CCCC(C(=O)NCc2cccs2)C1 (stereo not given)	none
CC[N+]1(CC(O)COC2CC(C)CC(C)(C)C2)CCOCC1 (stereo not given)	APOBEC3A inh 43 | APOBEC3A confirm 75 | UDG A3A counter inactive
CCOC(=O)c1ccc(NC(=O)CSc2nc(C)cc(=O)[nH]2)cc1	APOBEC3A inh 46 (no result: ADAM10 inh, ADAM17 inh) | APOBEC3A confirm 66 | UDG A3A counter inactive
COc1ccc(Br)cc1CN(C)C(=O)C1=CC=CN2CCS(=O)(=O)N=C12	APOBEC3A inh 55 | APOBEC3A confirm 51 | UDG A3A counter inactive
C#CCNC(=O)C[C@H]1C[C@@]2(C(=O)OC)C(=C[C@H](C(C)C)O[C@@H]2C2CC2)N(Cc2ccccc2)C1=O	none (no result: CendR NRP1 mod, APOBEC3A inh, APOBEC3G inh)
Cc1ccc(NS(=O)(=O)c2c(C(=O)N3CCCCCC3)c(C)n(C)c2C)c(C)c1	CendR NRP1 mod 26
O=C(Nc1ccccc1C(F)(F)F)O[C@@H]1CC[C@@]23CCCN2C(=O)CCC[C@H]3C1	none (no result: CendR NRP1 mod, APOBEC3A inh, APOBEC3G inh)
Cn1c(=O)c2c(ncn2CC(COCc2ccccc2)OCc2ccccc2)n(C)c1=O (stereo not given)	CendR NRP1 mod 29.6
COc1ccccc1NC(C)=[N+](C)CCNS(=O)(=O)c1ccc(Cl)cc1	APOBEC3A inh 56 | APOBEC3A confirm 79 | UDG A3A counter inactive
COc1ccc(NC(C)=[N+](C)CCNS(=O)(=O)c2ccc(Cl)cc2)cc1Cl	APOBEC3A inh 62 | APOBEC3A confirm 69 | UDG A3A counter inactive
O=C(N[C@H](C(=O)N1CCC[C@H]1C(=O)NC1CCCC1)C1CCCCC1)c1ccco1	none (no result: CendR NRP1 mod, APOBEC3A inh, APOBEC3G inh)
CC1CCN(CC(O)COC2CC(C)CC(C)(C)C2)CC1 (stereo not given)	none
CCOC(=O)c1[nH]c(C(=O)O)c(CCC(=O)OC)c1C	none
COc1ccccc1N1CCN(C(=O)C2CC2)CC1	none
O=c1cccc2n1Cc1cc3ccccc3nc1-2	APOBEC3A inh 49 | APOBEC3A confirm inactive
Cc1ccc(NC(=O)C2CCN(S(=O)(=O)c3cc([N+](=O)[O-])ccc3Cl)CC2)nc1	none
Fc1ccccc1Cn1ccc2ccc(-c3ccc4ccn(Cc5ccccc5F)c4c3)cc21	none (no result: CendR NRP1 mod, APOBEC3A inh, APOBEC3G inh)
Cc1ccccc1/C=C/c1cccc[n+]1C	APOBEC3A inh 84 | APOBEC3A confirm 69 | UDG A3A counter inactive
O=C(Nc1nc2c(s1)CCCC2)C1CCCN1C(=O)c1cccs1 (stereo not given)	APOBEC3A inh 54 | APOBEC3A confirm 46 | UDG A3A counter inactive
Cc1ccccc1C(=O)N[C@H](C(=O)N1CCC[C@H]1C(=O)NC1CCCC1)c1ccccc1	none (no result: CendR NRP1 mod, APOBEC3A inh, APOBEC3G inh)
COC(=O)[C@H]1[C@H](CCc2ccccc2)NC(=O)N(Cc2ccccc2)[C@@H]1C	none (no result: APOBEC3A inh, APOBEC3G inh)
CCC(Sc1nc2n[nH]c(C)c2c(=N)n1-c1ccc(C)c(Cl)c1)C(=O)N1CCOCC1 (stereo not given)	none (no result: ADAM10 inh, ADAM17 inh)
NC(=O)CC1(CC(=O)O)CCCCC1	none
COc1ccc(-c2coc3cc(OC(C)=O)c(OC)cc3c2=O)cc1	CendR NRP1 mod 25
O=C(CN1CCOCC1)N/N=C/c1ccc(-c2ccc(C(=O)O)cc2)o1	APOBEC3A inh 43 | APOBEC3A confirm 85 | UDG A3A counter inactive
O=C(COC(=O)C1CCN(S(=O)(=O)c2cc([N+](=O)[O-])ccc2Cl)CC1)Nc1ncc(Cl)cc1Cl	APOBEC3A inh 51 | APOBEC3A confirm 50 | UDG A3A counter inactive
S=c1[nH]nc(-c2ccc(Cl)cc2)n1-c1ccc(Cl)cc1	none
CCN1C(=NCCc2ccc(Br)cc2)N[C@@H](c2ccccc2)[C@H](C(=O)OC)[C@H]1C	none
Cc1ccc(C=Nn2c(-c3n[nH]c4c3CCC4)n[nH]c2=S)s1	none (no result: CendR NRP1 mod, APOBEC3A inh, APOBEC3G inh)
CCCN1C(=O)C(Cc2nc3ccccc3c(=O)n2-c2ccccc2)c2ccccc21 (stereo not given)	none
COC(=O)C1CN(Cc2ccccc2)CCS(=O)(=O)N1Cc1cn(Cc2ccccc2Br)nn1 (stereo not given)	none (no result: CendR NRP1 mod, APOBEC3A inh, APOBEC3G inh)
COc1cccc(OC)c1C(=O)Nc1cccc2c1CCCC2	APOBEC3A inh 55 | APOBEC3A confirm inactive | UDG A3A counter inactive
Cn1c(=O)c2c(ncn2Cc2ccccc2)n(C)c1=O	none
C#CCCC(=O)O[C@H]1CCC[C@@]2(C(=O)N(Cc3ccccc3)c3ccccc32)[C@H]1NC(=O)CCc1ccccc1	none (no result: CendR NRP1 mod, APOBEC3A inh, APOBEC3G inh)
Cc1ccc(S(=O)(=O)NC(CCCNC(=O)OCc2ccccc2)C(=O)O)cc1 (stereo not given)	none (no result: CendR NRP1 mod, APOBEC3A inh, APOBEC3G inh)
COc1ccc(N2C(=O)CCC(C(=O)NCc3ccccn3)C2c2ccc(OC)c(OC)c2)cc1 (stereo not given)	CendR NRP1 mod 21.5
CCN(CC(=O)Nc1ccc(NC(C)=O)cc1)C(=O)CSCC(=O)Nc1ccc(C)cc1	none
NC(=O)C[n+]1cccc(C(=O)Nc2ccccc2)c1	APOBEC3A inh 76.2 | APOBEC3A confirm 77.5 | UDG A3A counter inactive
CCN1CCN(S(=O)(=O)c2ccc(Cl)c(C(=O)NC3CCCC3)c2)CC1	none
COc1ccccc1NC(=O)N(Cc1ccco1)Cc1cc2cccc(C)c2[nH]c1=O	CendR NRP1 mod 26.1
Cc1ccc[n+](CC(=O)Nc2cc(C(F)(F)F)ccc2N2CCOCC2)c1	APOBEC3A inh 48 | APOBEC3A confirm 65 | UDG A3A counter inactive
C[N+]1(C2CCC3CCC2C3O)CCCC1 (stereo not given)	APOBEC3A inh 41 | APOBEC3A confirm 67 | UDG A3A counter inactive
CC(=O)Nc1cccc(-c2cc(C(C)=O)c3n(c2=O)CCC3)c1	none (no result: CendR NRP1 mod, APOBEC3A inh, APOBEC3G inh)
